From PubChem BioAssay (EPA / NIEHS)
Values joined by “and” are separate entries in the source; they are usually repeats but may differ in a detail not shown here. Equal values may be shown once. Records with an inconclusive call do not appear. A structure can be active in one record and inactive in another. Active and inactive are the calls of the source. How the source made its calls, unless noted: active means hit-call score of the fitted dose curve at least 0.9, where 1 is the maximum; inconclusive means response in the unintended direction; inactive means score below 0.9.

Key:
[1] = biological target: human RAR-related Orphan Receptor beta (RORb), RORB (gene 6096) (UniProt Q92753); test: ATG_RORb_TRANS: Attagene TRANS-FACTORIAL HepG2 Assay for human RAR-related Orphan Receptor beta (RORb) (AID 2283010)
How it was run: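 Read-out is reporter mRNA induction, quantified by RT-PCR with fluorescent capillary electrophoresis, 24 h post-dose in transiently transfected HepG2 expressing exogenous NR-Gal4 chimera. Activity fitted upward versus DMSO.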

[2] = biological target: human RAR-related Orphan Receptor gamma (RORg), RORC (gene 6097) (UniProt P51449); test: ATG_RORg_TRANS: Attagene TRANS-FACTORIAL HepG2 Assay for human RAR-related Orphan Receptor gamma (RORg) (AID 2283011)
How it was run: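 Readout: reporter transcript induction (RT-PCR, fluorescent primer extension, capillary electrophoresis) after 24 h compound exposure of transiently transfected HepG2 cells carrying a RORg-Gal4 chimera and GAL4-UAS reporters; DMSO served as baseline, with increasing signal fitted.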

[3] = biological target: Retinoic acid receptor RXR-alpha (Homo sapiens) (UniProt P19793); test: ATG_RXRa_TRANS: Attagene TRANS-FACTORIAL HepG2 Assay for human Retinoid X Receptor alpha (RXRa) (AID 2283012)
How it was run: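 TRANS format reporting activity of exogenous RXRa-Gal4 chimera in transiently transfected HepG2, 24 h exposure. Reporter transcripts quantified by RT-PCR with capillary electrophoresis, with gain of signal scored relative to DMSO.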

[4] = biological target: human Thyroid Receptor alpha (THRa1), THRA (gene 7067) (UniProt P10827); test: ATG_THRa1_TRANS: Attagene TRANS-FACTORIAL HepG2 Assay for human Thyroid Receptor alpha (THRa1) (AID 2283014)
How it was run: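 HepG2 cells transiently transfected with multiplexed GAL4-UAS reporter units for exogenous chimeric THRa1-Gal4; reporter mRNA measured 24 h after dosing by RT-PCR, 6-FAM labelling, HpaI digestion and capillary electrophoresis. Gain-of-signal fitted versus DMSO baseline.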

[5] = biological target: human Retinoid X Receptor beta (RXRb), RXRB (gene 6257) (UniProt P28702); test: ATG_RXRb_TRANS: Attagene TRANS-FACTORIAL HepG2 Assay for human Retinoid X Receptor beta (RXRb) (AID 2283013)
How it was run: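 Readout is reporter transcript induction after 24 h dosing. It is measured by RT-PCR of total RNA followed by fluorescent capillary electrophoresis. HepG2 liver cells carry transfected multiple reporter units driven by an exogenous RXRb-Gal4 fusion; activity is relative to DMSO.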

[6] = read-out: E-selectin (Homo sapiens) (UniProt P16581); test: BSK_3C_Eselectin: BioMAP Diversity Plus: 3C Assay for Eselectin Biomarker Activity (AID 2283015; active means hit-call score of the fitted dose curve at least 0.9, where 1 is the maximum; inactive means score below 0.9); details: primary human endothelial cells (HUVEC); actives raise or lower the signal
How it was run: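 Primary human umbilical vein endothelial cells (3C system) were dosed with chemical and cell-surface E-selectin measured by ELISA 24 h later. Bidirectional curve fitting used DMSO as negative control and baseline.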

[7] = read-out: Monocyte Chemoattractant Protein-1 (MCP1), CCL2 (gene 6347); test: BSK_3C_MCP1: BioMAP Diversity Plus: 3C Assay for Monocyte Chemoattractant Protein-1 (MCP1) Biomarker Activity (AID 2283017; active means hit-call score of the fitted dose curve at least 0.9, where 1 is the maximum; inactive means score below 0.9); details: primary human endothelial cells (HUVEC); actives raise or lower the signal
How it was run: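 Primary human umbilical vein endothelial cells (3C system) were exposed to test chemical for 24 h, after which MCP-1 was quantified by ELISA. Activity was fitted bidirectionally against DMSO as negative control and baseline.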

[8] = read-out: Monocyte Chemoattractant Protein-1 (MCP1), CCL2 (gene 6347); test: BSK_4H_MCP1: BioMAP Diversity Plus: 4H Assay for Monocyte Chemoattractant Protein-1 (MCP1) Biomarker Activity (AID 2283018; active means hit-call score of the fitted dose curve at least 0.9, where 1 is the maximum; inactive means score below 0.9); details: primary human endothelial cells (HUVEC); actives raise or lower the signal
How it was run: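 ELISA of MCP-1 (CCL2) 24 h after chemical dosing of HUVEC in the BioMAP 4H system. Gain or loss versus DMSO fitted; parallel SRB staining (560 nm) tracked overt cytotoxicity.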

[9] = read-out: Human Leukocyte Antigen - DR isotype (HLADR), HLA-DRA (gene 3122); test: BSK_3C_HLADR: BioMAP Diversity Plus: 3C Assay for Human Leukocyte Antigen - DR isotype (HLADR) Biomarker Activity (AID 2283019; active means hit-call score of the fitted dose curve at least 0.9, where 1 is the maximum; inactive means score below 0.9); details: primary human endothelial cells (HUVEC); actives raise or lower the signal
How it was run: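 Primary human umbilical vein endothelial cells (3C system) were dosed with compound and cell-surface HLA-DR was quantified by ELISA at 24 h. Activity was fitted bidirectionally against DMSO as negative control and baseline.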

Measured: AC50

human RAR-related Orphan Receptor gamma (RORg), RORC (gene 6097), sequence (P51449 whole entry, looked up, the tested form may be a part): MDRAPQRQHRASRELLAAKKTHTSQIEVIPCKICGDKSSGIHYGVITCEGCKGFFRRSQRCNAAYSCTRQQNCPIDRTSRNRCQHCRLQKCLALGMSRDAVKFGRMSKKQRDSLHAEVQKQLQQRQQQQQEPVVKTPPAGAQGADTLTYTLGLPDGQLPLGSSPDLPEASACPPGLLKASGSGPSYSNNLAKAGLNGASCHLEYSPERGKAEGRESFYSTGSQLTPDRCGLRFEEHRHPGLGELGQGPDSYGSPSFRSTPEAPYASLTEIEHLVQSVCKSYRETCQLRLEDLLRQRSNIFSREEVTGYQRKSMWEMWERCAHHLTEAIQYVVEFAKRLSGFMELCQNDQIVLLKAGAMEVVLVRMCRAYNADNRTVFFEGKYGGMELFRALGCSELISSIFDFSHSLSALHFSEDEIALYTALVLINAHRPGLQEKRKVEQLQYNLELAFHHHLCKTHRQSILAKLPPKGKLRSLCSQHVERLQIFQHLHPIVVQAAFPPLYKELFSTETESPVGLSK
E-selectin (Homo sapiens), sequence (P16581 whole entry, looked up): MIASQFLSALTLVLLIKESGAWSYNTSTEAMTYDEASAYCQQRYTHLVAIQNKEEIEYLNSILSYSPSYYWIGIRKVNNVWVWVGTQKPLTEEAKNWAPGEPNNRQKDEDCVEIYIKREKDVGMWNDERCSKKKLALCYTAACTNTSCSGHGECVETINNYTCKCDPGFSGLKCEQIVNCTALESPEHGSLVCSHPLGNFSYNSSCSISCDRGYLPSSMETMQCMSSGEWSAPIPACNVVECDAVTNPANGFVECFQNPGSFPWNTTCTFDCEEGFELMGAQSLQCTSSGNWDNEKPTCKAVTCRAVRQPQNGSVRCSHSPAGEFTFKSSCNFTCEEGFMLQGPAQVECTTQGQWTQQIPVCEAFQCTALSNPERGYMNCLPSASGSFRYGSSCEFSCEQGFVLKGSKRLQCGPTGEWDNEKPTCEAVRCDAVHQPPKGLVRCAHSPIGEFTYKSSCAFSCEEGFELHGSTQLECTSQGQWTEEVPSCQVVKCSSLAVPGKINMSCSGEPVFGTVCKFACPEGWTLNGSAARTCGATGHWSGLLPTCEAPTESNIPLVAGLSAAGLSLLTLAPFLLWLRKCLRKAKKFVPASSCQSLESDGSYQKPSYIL
human Thyroid Receptor alpha (THRa1), THRA (gene 7067), sequence (P10827 whole entry, looked up, the tested form may be a part): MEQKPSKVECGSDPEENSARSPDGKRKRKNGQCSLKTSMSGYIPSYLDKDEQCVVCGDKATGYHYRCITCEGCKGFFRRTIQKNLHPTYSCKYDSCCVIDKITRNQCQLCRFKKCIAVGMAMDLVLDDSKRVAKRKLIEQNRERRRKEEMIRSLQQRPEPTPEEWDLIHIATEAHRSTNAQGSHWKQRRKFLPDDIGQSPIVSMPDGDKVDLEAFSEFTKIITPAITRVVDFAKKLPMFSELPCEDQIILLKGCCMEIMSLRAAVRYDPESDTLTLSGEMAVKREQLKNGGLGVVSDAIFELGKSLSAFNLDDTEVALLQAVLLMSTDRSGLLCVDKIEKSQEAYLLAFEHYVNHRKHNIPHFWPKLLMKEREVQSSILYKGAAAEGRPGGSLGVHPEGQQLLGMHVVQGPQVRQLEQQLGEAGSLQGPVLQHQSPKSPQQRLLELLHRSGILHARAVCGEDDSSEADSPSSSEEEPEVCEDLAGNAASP
human RAR-related Orphan Receptor beta (RORb), RORB (gene 6096), sequence (Q92753 whole entry, looked up, the tested form may be a part): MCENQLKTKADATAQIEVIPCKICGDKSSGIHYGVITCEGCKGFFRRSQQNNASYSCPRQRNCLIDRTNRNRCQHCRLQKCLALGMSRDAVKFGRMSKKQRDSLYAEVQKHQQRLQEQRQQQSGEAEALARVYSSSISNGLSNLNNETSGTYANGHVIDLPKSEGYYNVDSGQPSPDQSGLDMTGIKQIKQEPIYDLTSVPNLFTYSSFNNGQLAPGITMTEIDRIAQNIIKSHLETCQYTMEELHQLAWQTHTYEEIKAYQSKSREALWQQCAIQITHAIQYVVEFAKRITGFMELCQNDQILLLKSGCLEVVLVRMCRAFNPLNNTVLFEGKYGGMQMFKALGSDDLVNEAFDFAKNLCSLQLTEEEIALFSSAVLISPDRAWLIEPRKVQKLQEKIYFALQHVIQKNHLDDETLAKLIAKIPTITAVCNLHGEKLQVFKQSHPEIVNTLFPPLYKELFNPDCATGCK
Retinoic acid receptor RXR-alpha (Homo sapiens), sequence (P19793 whole entry, looked up, the tested form may be a part): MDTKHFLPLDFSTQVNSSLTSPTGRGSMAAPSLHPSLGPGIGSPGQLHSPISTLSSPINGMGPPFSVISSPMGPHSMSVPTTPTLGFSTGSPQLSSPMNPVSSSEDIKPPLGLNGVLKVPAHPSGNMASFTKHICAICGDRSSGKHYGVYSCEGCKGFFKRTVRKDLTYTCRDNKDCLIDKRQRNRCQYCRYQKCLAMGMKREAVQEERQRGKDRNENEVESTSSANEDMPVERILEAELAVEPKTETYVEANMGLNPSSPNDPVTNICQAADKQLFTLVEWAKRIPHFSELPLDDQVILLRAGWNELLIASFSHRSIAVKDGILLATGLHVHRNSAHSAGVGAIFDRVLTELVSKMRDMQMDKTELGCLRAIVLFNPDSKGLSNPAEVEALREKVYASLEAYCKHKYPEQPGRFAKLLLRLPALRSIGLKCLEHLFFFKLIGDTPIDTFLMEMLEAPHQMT
human Retinoid X Receptor beta (RXRb), RXRB (gene 6257), sequence (P28702 whole entry, looked up, the tested form may be a part): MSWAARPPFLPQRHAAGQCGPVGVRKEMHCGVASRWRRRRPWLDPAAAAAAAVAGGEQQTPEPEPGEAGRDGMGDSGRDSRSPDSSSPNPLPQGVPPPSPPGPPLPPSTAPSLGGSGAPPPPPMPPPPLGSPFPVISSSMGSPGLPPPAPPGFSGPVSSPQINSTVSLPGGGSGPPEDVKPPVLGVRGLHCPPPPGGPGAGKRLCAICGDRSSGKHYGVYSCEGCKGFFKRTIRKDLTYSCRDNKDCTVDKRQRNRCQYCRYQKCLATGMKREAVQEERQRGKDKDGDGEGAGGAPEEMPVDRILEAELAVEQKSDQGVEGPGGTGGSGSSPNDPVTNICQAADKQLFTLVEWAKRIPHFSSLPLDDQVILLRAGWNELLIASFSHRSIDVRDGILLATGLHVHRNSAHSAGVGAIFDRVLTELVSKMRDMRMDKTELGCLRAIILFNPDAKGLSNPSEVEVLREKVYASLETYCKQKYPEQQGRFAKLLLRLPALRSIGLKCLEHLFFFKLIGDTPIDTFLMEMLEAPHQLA

COc1ccc(C(C)=O)cc1
inactive: [1] | [2] | [3] | [4]

CC(C)C(=O)OCC=Cc1ccccc1
inactive: [1] | [2] | [3]

CC(O)CN (stereo not given)
inactive: [1]

O=C(O)CS
inactive: [1]

NNC(=O)OCc1ccccc1
inactive: [1] | [2] | [3] | [5] | [4]

CCOCC(C)O (stereo not given)
inactive: [1] | [2]

CC(C)Cc1ccccc1
inactive: [1] | [2] | [3] | [5]

CNC(=C[N+](=O)[O-])NCCSCc1ccc(CN(C)C)o1
inactive: [1] | [2]

CCCC[N+](C)(CCCC)CCCC
inactive: [1] | [2] | [3] | [5]

N=C1N=C(N)c2ccccc21
inactive: [1] | [2] | [3] | [5] | [4]

CC(=O)OC(C)(C)C1CC=C(C)CC1 (stereo not given)
active: [6] 31 µM | [7] 31.3 µM | [8] 29.8 µM | [9] 31.3 µM
not listed: [4]
inactive: all other assays above

ClCCOCCOCCCl
inactive: [1] | [2] | [3] | [5] | [4]

CC(O)CNCC(C)O (stereo not given)
inactive: [1] | [2] | [3] | [5]

C[C@H](CCC(=O)O)[C@H]1CC[C@H]2[C@@H]3CC[C@@H]4C[C@H](O)CC[C@]4(C)[C@H]3CC[C@]12C
inactive: [1] | [2] | [3]

CC/C=C\CCCCO
inactive: [1] | [2] | [3] | [4]

O=S1(=O)CC=CC1
inactive: [1] | [2] | [3]

O=c1cc[nH]cc1
inactive: [1] | [2] | [3] | [5] | [4]

CCOC(=O)C(=O)OCC
inactive: [1]

N#CCCNCCC#N
inactive: [1] | [2] | [3] | [5]

CCC(C)C1CCCCC1=O (stereo not given)
inactive: [1] | [2] | [3] | [5] | [4]

O=C(O)c1cc2ccccc2cc1O
inactive: [1] | [2] | [3] | [5] | [4]

COC(=O)C(C)Oc1ccc(Oc2ncc(C(F)(F)F)cc2Cl)cc1 (stereo not given)
inactive: [1] | [3] | [5] | [4]

c1coc(CNc2ncnc3nc[nH]c23)c1
inactive: [1] | [2] | [3] | [4]

CCCCOCC(C)OCC(C)O (stereo not given)
inactive: [1] | [2] | [4]

CC(C)CCCC(C)(C)O
not listed: [3] | [4]
inactive: all other assays above

NC(N)=S
inactive: [1] | [2] | [4]

NC(=O)c1c(Cl)cccc1Cl
not listed: [5]
inactive: all other assays above

O=C(C=Cc1ccccc1)OCCCc1ccccc1
active: [5] 66.6 µM
inactive: [1] | [3]

CC(C)(O)CCc1ccccc1
inactive: [1] | [2] | [5]

CCCCCCCCCCCCS
inactive: [1] | [2] | [5]
active: [6] 20 µM | [7] 29.5 µM | [8] 23.8 µM | [9] 20 µM

CC(=N[Si](C)(C)C)O[Si](C)(C)C
inactive: [1] | [2] | [4]

COc1ccccc1O
inactive: [1] | [2] | [4]

CC(C)(C)C1CCC(O)CC1 (stereo not given)
inactive: [1] | [3] | [5] | [4]

O=S1(=O)CC(Cl)(Cl)C(Cl)(Cl)C1
active: [6] 0.611 µM | [7] 0.961 µM | [8] 0.537 µM | [9] 0.327 µM
not listed: [3]
inactive: all other assays above

CC(C)OB(OC(C)C)OC(C)C
inactive: [1] | [2] | [4]

CCCCC(CC)COCCO (stereo not given)
active: [5] 100 µM
inactive: [1] | [3] | [4]

CCOc1ccc(NC(C)=O)cc1
inactive: [1] | [2] | [4]

NCCN1CCNCC1
inactive: [1] | [2]
active: [5] 25.3 µM

CCC(C)(CCCC(C)C)OC(C)=O (stereo not given)
inactive: [1] | [3]
active: [5] 64.8 µM

COC(=O)c1cccc(C(=O)OC)c1
inactive: [1] | [2] | [5]

C=C(C)C(=O)OCCC[Si](OC)(OC)OC
inactive: [1] | [2] | [4]

O=Cc1ccccc1O
inactive: [1] | [2] | [5] | [4]

Cc1cc(N)n(-c2ccccc2)n1
inactive: [1] | [2] | [5] | [4]
